# Screening results (PubChem BioAssay)
# Rows were chosen to be rich in hits. Some 2.2% of all compounds tested hit in one or more screens of this group.
# Mm-Cpn inhibitor: inhibitors of Methanococcus maripaludis chaperonin TRiC (MmCpn); purified Mm-Cpn ATPase, ADP Transcreener TR-FRET; Potency, µM (doses to about 76.9 µM), for the others: top-dose activity, negative = inhibition, usual class: inhibitors; 330,000 compounds, 0.031% hits; AID 504842; further: potency means the concentration at half of the fitted maximal effect; on the % scale 0 is the no-effect control and ±100 the full control effect; nearly all actives have a fitted effect of over 80% in size
#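 Purified archaeal Mm-CPN (25nM final) preincubated 10 min at 37degC with compound, then 10uM ATP for 30 min at 37degC; ADP measured by HTRF Transcreener TR-FRET; buffer 30 mM TRIS pH 7.4, 100mM KCl, 5mM MgCl2, 1mM DTT.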
# CCT chaperon mod: modulators of cytosolic chaperonin (CCT/TRiC) activity. activity change, % (concentration not given with the values), hits read low. purified chaperonin ATPase assay, HTRF ADP detection, 30 min. AID 651819. 360,000 compounds, 0.3% hits; in the data active means activity change below about -30%; further: on the % scale 0 is the no-effect control and ±100 the full control effect
#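 TRiC (40 or 20 nM final, by batch activity) in 30 mM Tris pH 7.4, 100 mM KCl, 5 mM MgCl2, 1 mM DTT was treated with compound at 76 uM single dose, then 10 uM ATP, 30 min at 37 °C. ADP was read by HTRF Transcreener.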
# uPA surface inh: inhibitors of cell surface uPA generation. cell surface uPA generation assay, qHTS. Potency, µM (top dose mostly 38.3 µM), for the others: top-dose activity change, negative = inhibition, usual class: inhibitors. 330,000 compounds, 0.31% hits; active means well fitted inhibition curve with a large enough effect; inconclusive means small, poorly fitted or top-dose-only effect; inactive means no such curve, though single readings can be large or run the other way; tested in mouse RAW 264.7 cells; further: potency means the concentration at half of the fitted maximal effect; on the % scale 0 is the no-effect control and ±100 the full control effect; nearly all actives have a fitted effect of over 55% in size
# GLP-1R inv ag: inverse agonists of human GLP-1 receptor | Potency, µM (series often up to 38.3 µM), for the others: at the top dose activity change, negative = inhibition, actives largely listed as inhibitors | P43220 | 410,000 compounds, 1.6% hits | HEK293 GLP-1R CRE-luciferase, luminescence, 24 h; GLP-1R form is constitutively active; further: potency means the concentration at half of the fitted maximal effect; on the % scale 0 is the no-effect control and ±100 the full control effect; nearly all actives have a fitted effect of over 55% in size
# Target sequence (P43220 whole entry, looked up): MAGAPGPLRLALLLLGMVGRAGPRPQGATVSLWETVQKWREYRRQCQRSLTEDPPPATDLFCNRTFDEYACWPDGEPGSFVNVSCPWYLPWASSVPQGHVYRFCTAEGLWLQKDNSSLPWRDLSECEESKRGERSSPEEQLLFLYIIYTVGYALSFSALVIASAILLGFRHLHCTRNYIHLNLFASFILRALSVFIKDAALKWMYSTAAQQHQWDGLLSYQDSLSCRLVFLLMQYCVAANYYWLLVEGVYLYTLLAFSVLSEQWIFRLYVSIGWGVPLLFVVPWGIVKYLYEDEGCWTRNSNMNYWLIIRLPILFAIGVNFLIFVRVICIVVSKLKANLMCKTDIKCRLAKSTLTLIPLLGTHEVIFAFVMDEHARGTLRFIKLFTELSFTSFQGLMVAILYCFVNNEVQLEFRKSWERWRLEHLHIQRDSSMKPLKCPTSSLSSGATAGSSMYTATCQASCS
#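 Luminescence readout: a drop in cAMP-driven luciferase signal flags inverse agonism at a constitutively active GLP-1R stably expressed in HEK293. Compound exposure lasted 24 hr at 37 deg C, 5% CO2.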
# HEK293 tox: cytotoxicity in counter-screen for GLP-1R inverse agonists. HEK293 cAMP-luciferase reporter cells, luminescence, 24 h. Potency, µM (series often up to 38.3 µM), inactives show at the highest dose activity change, negative = inhibition, hits mostly inhibitors. 410,000 compounds, 0.13% hits. AID 624418;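 further: loss of luciferase light is scored as toxicity; potency means the concentration at half of the fitted maximal effect; on the % scale 0 is the no-effect control and ±100 the full control effect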
#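 To flag toxic compounds, the library was rerun on cells for 24 hr at 37 deg C and 5% CO2. Viability-linked luminescence was captured 12 min after adding luciferase detection reagent.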
# GLP-1R agonist: GLP-1 receptor (human) agonism | 380,000 compounds, 0.007% hits | P43220 | HEK293 GLP-1R CRE-luciferase, luminescence, 4-6 h; cells express a hypersensitive GLP-1R form | Potency, µM (series often up to 45.6 µM), inactives show at the highest dose activation, usual class: activators; further: potency means the concentration at half of the fitted maximal effect; % of control where 0% means no effect
# Active calls of the source: *; ? = inconclusive; / = no result given; [ ] = another dose, or the depositor's remark. Unless noted, the call rests on the fitted dose curve; in most records, active means well fitted curve in the direction sought with a large enough effect; inconclusive means small, poorly fitted or top-dose-only effect, or another doubt; inactive means no such curve, though single readings can be large; an effect the other way counts as inactive or inconclusive.
SMILES,Mm-Cpn inhibitor,CCT chaperon mod,uPA surface inh,GLP-1R inv ag,HEK293 tox,GLP-1R agonist
COc1ccccc1OCCn1nnc2ccccc21,1%,-55*,0%,8%,-8%,16%
CCc1ccccc1NC(=O)Cn1c(=O)n(Cc2ccco2)c(=O)c2ccccc21,/,/,/,4%,1%,0%
CCC(C)c1ccc(O)c(NC(=O)c2cccnc2)c1 (stereo not drawn),-1%,0,1%,5%,-12%,-3%
CCOC(=O)c1c(NC(=O)c2cc(-c3cccc(Cl)c3)on2)sc(C(C)=O)c1C,/,/,/,-31%,8%,/
CCOc1ccc(OCC)c(NC(=O)CN(C)S(=O)(=O)c2ccc3[nH]c(=O)oc3c2)c1,/,/,/,-8%,-13%,/
CCC1Nc2ncnc(N3CCCCC3)c2N(Cc2ccc(Br)cc2)C1=O (stereo not drawn),-6%,0,-19%,?,0%,1%
COC(=O)c1scc(-c2ccc(C)cc2)c1S(=O)(=O)Nc1cccc(Cl)c1C,/,/,/,10µM*,0%,/
COc1ccc(NC(=O)Cn2c(=O)n(CCC(=O)NCCc3ccc(OC)c(OC)c3)c(=O)c3ccccc32)cc1Cl,/,/,/,2%,3%,0%
CC1(C)CC(NC(=O)N2c3ccccc3Sc3ccccc32)CC(C)(C)N1,-2%,-1,2%,5µM*,?,1%
Cc1ccc(NC(NC(=O)c2cccs2)C(Cl)(Cl)Cl)cc1C (stereo not drawn),0%,-1,-4%,13µM*,-25%,-5%
Cc1cccc(N2CCN(C(=O)c3cccc(-n4c(C)nc5cccnc54)c3)CC2)c1C,/,/,/,13%,6%,/
CCc1nc(NC(C)(C)C)c2cnn(-c3ccccc3)c2n1,-2%,3,-5%,2µM*,-16%,21%
Cc1ccc(NC(=O)CN(C)C(=O)c2cccc(S(=O)(=O)N3CCc4ccccc43)c2)cc1,3%,-12,2%,11µM*,-7%,-6%
NC(=O)C1CCN(c2nc(-c3cccc([N+](=O)[O-])c3)cs2)CC1,1%,/,/,/,/,/
C(=N\Nc1ccc2ccccc2n1)/c1ccc2c(c1)OCCO2,0%,1,2.2µM*,-75%,-8%,-3%
CCc1ccc(NC(=O)c2cc(CN3CCOCC3)on2)cc1,/,/,/,7%,-1%,/
O=C(CN(Cc1ccc(Br)cc1)S(=O)(=O)c1ccccc1)NCc1ccccn1,1%,0,-8%,-22%,14%,-13%
CC(=O)c1cccc(NC(=S)NC(=O)c2ccc(Br)cc2)c1,-3%,-40*,-1%,16%,-23%,-6%
c1ccc(CCNc2ncnc3scc(C4COc5ccccc5O4)c23)cc1 (stereo not drawn),1%,2,-5%,7.9µM*,?,-13%
OC(c1ccccc1)(c1ccc(F)cc1)C(c1ccccc1)N1CCOCC1 (stereo not drawn),0%,-2,9%,7.9µM*,-32%,-12%
CCCCCC(=O)N1C[C@H](O)[C@@H](n2cc(-c3ccc(F)cc3)nn2)C[C@@H]1c1ccc(C)cc1,/,-2,/,10µM*,-17%,13%
Cc1cc(/C=C2\NC(=S)NC2=O)c(C)n1-c1cccnc1,-1%,-83*,-8%,27%,-21%,12%
Cc1ccc(NC(=O)C2CCCN2S(=O)(=O)c2ccc3nc(-c4ccccc4)[nH]c3c2)cc1C (stereo not drawn),/,/,/,?,-29%,/
Cc1ccc(C(=O)NCC(c2ccco2)N2CCc3ccccc32)cc1 (stereo not drawn),-4%,-2,0%,10µM*,8%,-2%
COc1ccccc1C(=O)Oc1c(Sc2ccccc2)c(C)nn1C(C)(C)C,/,/,/,-15%,-6%,/
SMILES,Mm-Cpn inhibitor,CCT chaperon mod,uPA surface inh,GLP-1R inv ag,HEK293 tox,GLP-1R agonist
CC(=O)c1cccc(NC(=O)c2c(N3CCCC3=O)c3cc(F)ccc3n2C)c1,/,/,/,3%,-23%,11%
COc1ccc(NC(=O)C2(C)Cc3c(-c4cccc(NC(C)=O)c4)ccnc3O2)cn1 (stereo not drawn),/,2,/,1.1µM*,?,24%
O=S(=O)(c1cccc(-c2nnco2)c1)N1CCCC1,-1%,2,-8%,-3%,-18%,-1%
CC(C)c1ccc(Cc2cnc(NC(=O)c3ccc4c(c3)CC(c3ccccc3)OC4=O)s2)cc1 (stereo not drawn),/,/,/,-10%,4%,/
O=C(/C=C/c1cccc2ccccc12)c1ccncc1,0%,-1,-6%,8.9µM*,?,-35%
COc1ccccc1NS(=O)(=O)c1cc(NC(=O)CCC(=O)c2cccs2)ccc1Cl,?,-2,-9%,?,4%,8%
CCc1nnc(N/N=C/c2cccs2)n1N,0%,-43*,-12%,19%,-4%,-5%
O=C(CSc1nc2ccccc2nc1Cc1ccccc1)N1CCc2ccccc21,/,/,/,10%,3%,1%
CC1CCN(c2ccc(C(=O)Nc3ccc4c(c3)OCO4)cc2[N+](=O)[O-])CC1,0%,0,5%,6.3µM*,-25%,1%
C=CS(=O)(=O)c1ccc(Oc2ccc(S(=O)(=O)C=C)cc2)cc1,-5%,-45*,70%,?,?,-24%
COc1ccccc1NC(=O)Cn1c(=O)n(CC(=O)NCc2ccccc2Cl)c(=O)c2sccc21,/,/,/,1%,-7%,/
Cc1ccc(C23CC4CC(CC(NC(=O)N5CCN(C)CC5)(C4)C2)C3)cc1,1%,0,0%,?,-2%,-3%
NC(=S)N/N=C/c1ccccc1OCCSc1ccc(Cl)cc1,1%,-2,-6%,2.8µM*,3.2µM*,0%
COc1cc(C2C(=O)N(C3CCCCC3)CC(=O)N2Cc2ccc(C)cc2)ccc1OC(C)C (stereo not drawn),/,/,/,3%,-3%,/
Cc1ccc(S(=O)(=O)N(CC(=O)Nc2ccccc2C(=O)O)c2cccc(Cl)c2C)cc1,4%,-1,3%,8.9µM*,-16%,-10%
CCCCCc1ccc(OCCC[n+]2ccccc2)c(CCCCC)c1,0%,-1,-12%,7.9µM*,?,1%
